Results as given in PubChem BioAssay (NCATS).
Inconclusive results are not listed. Activity calls are given as the source filed them. The call rests on the fitted dose curve; in most records, active means well fitted inhibition curve with a large enough effect; inconclusive means small, poorly fitted or top-dose-only effect; inactive means flat fitted curve, though single readings scatter.

What follows are compounds tested against Aldehyde dehydrogenase, mitochondrial (Homo sapiens) (UniProt P05091) (assay: qHTS for Inhibitors of the Aldehyde Dehydrogenase Family (ALDH2) Primary screen (AID 2061308;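 further: plate controls were vehicle for no effect and reference inhibitor for full effect; nearly all actives have a fitted effect of over 55% in size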)). Conditions: ALDH2 enzyme inhibition qHTS, 1536-well; series mostly up to 56 µM; activity change, negative = inhibition: at the top concentration.

Structure (SMILES)	activity change, negative = inhibition
CCCn1c(-c2ccc(F)cc2)nc2c(NC3CC4CCC(C3)N4C)nc(C)nc21 (stereo not given)	3.6% (inactive)
Cc1ccc(C(C)c2ccc(=O)n(CC(=O)NCCc3ccccc3)n2)cc1 (stereo not given)	3.25% (inactive)
CCCn1c(C)nc2c(NCCCN(CC)CC)nc(C)nc21	-4.77% (inactive)
COc1ccc(CN2C(=O)c3ccccc3NC2c2ccc(OC)c(COc3c(C)cc(NC(C)=O)cc3C)c2)cc1 (stereo not given)	4.48% (inactive)
O=C(Nc1ccc(Cl)c(Cl)c1)Nc1nnc(-c2ccc(F)cc2)s1	-4.5% (inactive)
Cc1ccc(S(=O)(=O)Nc2ccccc2C(=O)Nc2nc(-c3ccccc3)c(Br)s2)cc1	-12.9% (inactive)
O=C(c1ccc2c(c1)ncn2-c1ccc(C(F)(F)F)cc1)N1CCCCC1	-9.74% (inactive)
O=C1c2ccccc2C(=O)N1Cc1ccccc1	-5.25% (inactive)
N#CN1CCC(NC(=O)c2ccc(C(F)(F)F)cc2)CC1	6.51% (inactive)
Brc1ccc(-c2csc(N3CCOCC3)n2)cc1	1.29% (inactive)
Cc1ccc(CN(C)c2ncnc3ccc(-c4ccc(C(=O)O)o4)cc23)o1	3.23% (inactive)
NC(=O)c1c(-c2ccccc2)no[n+]1[O-]	7.73% (inactive)
COC(=O)N[C@H](C(=O)N1[C@@H]2CC[C@@H](C2)[C@H]1c1nc2ccc(-c3ccc4c(c3)C(F)(F)c3cc(-c5cnc([C@@H]6CCC7(CC7)N6C(=O)[C@@H](NC(=O)OC)C(C)C)[nH]5)ccc3-4)cc2[nH]1)C(C)C	0.0958% [at 28 µM] (inactive)
N#Cc1c(Cl)cccc1Oc1ccc([S+](=O)([O-])N2CCN([S+](=O)([O-])c3c(F)cccc3F)CC2)cc1	-11.2% (inactive)
Cc1cccc(-n2cnc3cc(C(=O)N4CCCC(C(C)C)C4)ccc32)c1 (stereo not given)	2.79% (inactive)
O=C(CCc1ccccc1)Nc1cccc([S+](=O)([O-])Nc2ccccc2F)c1	-6.42% (inactive)
O=C(O)CC(=O)OC[C@H]1O[C@@H](Oc2ccc3c(c2)OC[C@H]2c4cc5c(cc4O[C@@H]32)OCO5)[C@H](O)[C@@H](O)[C@@H]1O	-6.23% [at 28 µM] (inactive)
CC1(C)CC(C(=O)Nc2ccc([S+](=O)([O-])Nc3nccs3)cc2)C1	5.51% (inactive)
CC(=O)O[C@@H]1C[C@]2(C)[C@@]3(CCC4[C@@]5(C)CC[C@H](O[C@@H]6O[C@H](C(=O)O)[C@@H](O)[C@H](O[C@@H]7O[C@H](CO)[C@H](O)[C@H](O)[C@H]7O[C@@H]7O[C@@H](C)[C@H](O)[C@@H](O)[C@H]7O[C@@H]7OC[C@](O)(CO)[C@H]7O)[C@H]6O[C@@H]6O[C@H](CO)[C@H](O)[C@H](O)[C@H]6O)C(C)(C)C5CC[C@]42C)O[C@@H](O)[C@]12C3CC(C)(C)[C@@H](OC(=O)/C=C/c1ccc(O)c(O)c1)[C@@H]2OC(=O)/C=C/c1ccccc1 (stereo not given in full)	3.11% [at 11.2 µM] (inactive)
CCCCC1CCC(C(=O)Nc2ccc(S(=O)(=O)Nc3nccs3)cc2)CC1 (stereo not given)	5.41% (inactive)

Structure (SMILES)	activity change, negative = inhibition
Cc1c(C(=O)NCC2CCCO2)[nH]c2c1C(=O)CC(c1ccco1)C2 (stereo not given)	-9.62% (inactive)
Cc1ccc(OC2=NS(=O)(=O)c3ccccc32)cc1	-12.7% (inactive)
Cc1cc(Nc2nc(-c3ccccc3)nc3ccccc23)n[nH]1	-9.84% (inactive)
CNc1oc(-c2cccs2)nc1C#N	2.53% (inactive)
O=C(Nc1ccc(N2CCOCC2)c(C(F)(F)F)c1)Nc1nnc(-c2ccncc2)s1	17.1% (inactive)
Cc1cc(NC(=S)N2CCN(c3cccc(C(F)(F)F)c3)CC2)nc2ccccc12	-0.878% (inactive)
COc1ccc(-c2nnc3n2N=C(c2ccc(OC)cc2OC)CS3)cc1	2.12% (inactive)
O=S(=O)(Nc1nccs1)c1ccc(NCc2cccc(Cl)c2O)cc1	-18.4% (inactive)
COc1ccc(/C=C2/C(=O)Nc3ccccc32)cc1O	21.3% (inactive)
COc1ccc(-c2nc3ccccc3c(=O)n2Cc2ccccc2)cc1COc1ccc(NC(C)=O)cc1	1.81% (inactive)
Cc1ccc(OCCn2c(CCNC(=O)NC3CCCCC3)nc3ccccc32)cc1	-7.52% (inactive)
C[C@@H]1COCCN1c1cc(C2(S(C)(=O)=O)CC2)nc(-c2cccc3[nH]ccc23)n1	5.13% (inactive)
O=C(O)c1ccnc2c(O)cccc12	-7.77% (inactive)
Cc1ccc(C2N=C(Nc3nc4ccccc4o3)NC3=C2C(=O)CCC3)s1 (stereo not given)	-22.9% (inactive)
Cc1nc(N2CCOCC2)c2nc(-c3ccccc3)n(CCCN3CCCCC3C)c2n1 (stereo not given)	1.72% (inactive)
O=C(Nc1cc(C(F)(F)F)ccc1Cl)C(O)Cc1ccccc1 (stereo not given)	13.7% (inactive)
Cc1c[nH]c2nccc(Oc3c(F)cc(Nc4cc(Cl)nc(N)n4)cc3F)c12	-12% (inactive)
Cc1nc(NC2CCCCC2)c2nc(-c3ccccc3)n(CCCN3CCCCC3C)c2n1 (stereo not given)	13.7% (inactive)
CCOc1ccc(CCNC(=O)c2csc(Br)n2)cc1OCC	-6.97% (inactive)
O=C(Cn1cc(CNCc2ccccc2)nn1)Nc1cc(C(F)(F)F)ccc1Cl	8.31% (inactive)
